High-throughput results: PubChem, several laboratories
An excerpt weighted towards active compounds, which were near 3.4% of everything screened.
HSF1 inh – HSF1 inhibitors in luciferase reporter cells, primary screen, cell-based, NIH3T3, luminescence; activity change, negative = inhibition, % at 7.5 µM (by protocol); NIH3T3-HGL HSE-luciferase, MG132-induced, luminescence 8 h; stronger effect = lower value; 300,000 compounds, 0.77% hits;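 active = more than half of replicate wells show activity change below -50%, luminescence cut by over half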;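 also: luciferase reports HSF-1 transcriptional activity via heat shock element; 0% = median of DMSO wells and -100% = zero luminescence signal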
PG9 binder – binders of HIV-1 gp120 antibody PG9, primary screen, biochemical, TR-FRET; 360,000 compounds, 0.43% hits; TR-FRET gp120-PG9 antibody binding; inhibition, % at 6.7 µM; in the data active = inhibition above about 8.5%
AI-2 QS modul – Vibrio harveyi AI-2 quorum sensing modulators, primary screen, JMH597 strain, luminescence/OD600 ratio | Vibrio harveyi JMH597 AI-2 luminescence/OD600 ratio, 9 h; stronger effect = lower value; strain lacks LuxN and CqsS sensors; 0 = neutral-control median | activity change, % at 7.5 µM | 300,000 compounds, 0.4% hits | AID 2094, 2009; in the data active = activity change below about -75%, passing the limit was not always enough;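 also: luminescence divided by OD600 gain over 9 h not by final OD600 alone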
HSP90 inh – HSP90 inhibitors, primary screen, cell lysate, luminescence | Heat shock protein HSP 90 (rabbit reticulocyte lysate; luciferase refolding) | Rabbit reticulocyte lysate, luciferase refolding luminescence, 3 h | inhibition, % at 5.6 µM | 290,000 compounds, 0.91% hits | AID 1789, 2009;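 active = inhibition above the screen-wide mean plus 3 SD, computed separately per campaign, cut at about 16% in these data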;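 also: 0% = DMSO wells and 100% = 60 µM geldanamycin wells; inhibitors lower the luminescence because luciferase stays unfolded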
FXN GAA850 act – FXN promoter activators, primary screen, cell-based, luciferase luminescence, HEK293 lucGAA850 | activation, % at 6 µM | 360,000 compounds, 0.56% hits | HEK293 lucGAA850 FXN promoter luciferase reporter, 24 h; percent of 10 µM SAHA response;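 active = activation above the average of all compounds screened plus 3 SD, cutoff fixed separately per campaign, cut at about 7.5% in these data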;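 also: 0% = DMSO wells and 100% = 10 µM SAHA wells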
SMARCA2 act – SMARCA2 (BRM) function activators, primary screen, cell-based, luminescence, high throughput; MG213 cells, MMTV-luciferase reporter, dexamethasone, overnight; activation, % at 9.1 µM; 370,000 compounds, 1% hits; AID 652017, 2013; in the data active = activation above about 7.8%;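 also: 0% = vehicle wells and 100% = reference activator wells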
SMARCA2 conf – SMARCA2 (BRM) function activators, confirmation, cell-based, luminescence, triplicate; activation, % at 9.1 µM; AID 652260, 2013; shares compounds with SMARCA2 act; MG213 cells, MMTV-luciferase with dexamethasone, overnight; MG213 cells expressing E1A, Rb sequestered; DMSO wells 0%, reference activator 100%; 3,500 compounds, 30% hits;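 active = activation above its plate's cutoff, the mean activation of tested wells plus 3 SD, cut at about 7.9% in these data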
VP16 Luc act – GAL4-VP16 luciferase reporter activation, counter-screen for SMARCA2 (BRM) activator project, cell-based, pG5luc, luminescence, high throughput; HEK293 GAL4-VP16 pG5luc reporter; scaled: DMSO wells 0%, SAHA wells 100%; activation, % at 9.1 µM; shares compounds with SMARCA2 act; 3,500 compounds, 41% hits; AID 686939, 2013;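 active = activation above the solvent-only control well mean plus 3 SD, averaged across control plates, cut at about 5.2% in these data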
An asterisk follows results filed as active; nt = no result given.

SMILES	HSF1 inh	PG9 binder	AI-2 QS modul	HSP90 inh	FXN GAA850 act	SMARCA2 act	SMARCA2 conf	VP16 Luc act
CCCCN1C(=O)C(CC(=O)NCCCN(C)C)CC(C(=O)N2CCOCC2)=C1C (configuration not stated)	nt	1	nt	nt	1	6	nt	nt
COc1ccc(C2=Nn3c(nnc3-c3ccccc3F)SC2)cc1OC1CCOC1 (configuration not stated)	nt	-2	nt	nt	-3	8	nt	nt
O=C1CCc2cc(Br)ccc2O1	nt	-2	nt	nt	0	8.7*	-2	1
CN1CCc2c(sc3c2C(=O)NC(c2cccc(OC(=O)c4cccs4)c2)N3)C1 (configuration not stated)	10	-2	7	-3	5	14*	2	11*
COc1cccc2sc(Nc3nnc(-c4ccccc4Cl)o3)nc12	-1	1	27	-4	-4	8.8*	6	2
Cc1ccc(C(=O)Nc2cccnc2Cl)cc1Cl	20	-2	-5	-7	6	8.3*	9.1*	7.5*
CCNC(=O)CSc1nnc(-c2cccc(S(=O)(=O)N(CC)CC)c2)n1CCc1ccccc1	-5	-1	23	-8	-1	8.9*	-4	0
COc1cccc(C(=O)Nc2ccc(C(=O)O)cc2)c1	-7	0	2	-2	1	-2	nt	nt
CSc1ccccc1C(=O)C1CCCN(C(=O)c2cccc(Cn3cccn3)c2)C1 (configuration not stated)	nt	0	nt	nt	-1	4	nt	nt
C[C@@H](NC(=O)/C(C#N)=C/c1ccc(O)c(O)c1)c1ccccc1	nt	-4	nt	nt	3	-5	nt	nt
O=c1c2ccccc2oc2cc(C#Cc3ccccn3)ccc12	40	0	8	nt	3	8.0*	3	9.6*
Cc1cccc(NC(=O)/C(C#N)=C/c2ccccc2O)n1	28	-2	4	2	3	12*	5	6.7*
Cc1ccc2cc(NC(=O)CC(CC(=O)O)c3ccccc3)ccc2n1 (configuration not stated)	3	-1	-3	-7	-1	-3	nt	nt
CCN(/C=N/c1sc2c(c1C#N)CCCCC2)CC	29	-1	-8	0	4	8.0*	8.7*	7.7*
COC(=O)[C@]12C[C@H](CC(=O)NCc3ccc(C)o3)C(=O)N(Cc3ccco3)C1=C[C@H](C1CCCC1)O[C@@H]2C	nt	nt	nt	nt	nt	-3	nt	nt
O=C(Nc1ccc2oc(=O)ccc2c1)c1ccco1	10	-1	12	-1	2	8.3*	2	3
CCCCOC(=O)Nc1nnc(C(C)C)s1	3	-1	-1	0	3	8.0*	8.6*	10.0*
CCCN1C(=O)c2n[nH]c(C)c2C1c1ccc2c(c1)OCO2 (configuration not stated)	nt	0	nt	nt	nt	-4	nt	nt
COc1ccccc1/C=N/NC(=O)C(=O)N1CCN(c2ccccc2OC)CC1	-1	-1	24	-3	-1	10*	-1	-1
O=C1c2ccccc2S(=O)(=O)N1CC1CC(c2ccccc2Cl)=NO1 (configuration not stated)	-1	-1	27	0	4	1	nt	nt
COc1cccc(C(=O)Nc2ccc3c(c2)C(=O)c2ccccc2C3=O)c1	12	-2	11	3	6	12*	3	12*
CCCCn1ccnc1C(=O)c1cc(S(=O)(=O)N2CCOCC2)ccc1C	-5	2	13	2	-4	-5	nt	nt
COC(=O)[C@]12CCCCC=C1N(Cc1ccccc1)C(=O)[C@H](CC(=O)NCc1ccccc1)C2	nt	-2	nt	nt	nt	-5	nt	nt
O=C(CCNC(=O)c1ccc([N+](=O)[O-])cc1)NCc1cccs1	nt	-3	nt	nt	0	0	nt	nt
COc1ccccc1C1=NOC(CN2C(=O)c3ccccc3S2(=O)=O)C1 (configuration not stated)	38	0	23	5	7	15*	7	9.1*
SMILES	HSF1 inh	PG9 binder	AI-2 QS modul	HSP90 inh	FXN GAA850 act	SMARCA2 act	SMARCA2 conf	VP16 Luc act
COc1ccc(NC(=O)c2ccc(C)cc2)c(OC)c1	15	-3	17	3	5	14*	7	6.8*
Cc1ccc(NC(=O)c2cc(C)on2)cc1	16	1	17	6	4	8.7*	6	18*
COC(CNC(=O)C1CCCN(S(=O)(=O)c2ccc3c(c2)oc(=O)n3C)C1)OC (configuration not stated)	-3	-3	10	-5	0	0	nt	nt
COc1ccc(C2=Nn3c(nnc3-c3ccccc3F)SC2)cc1OC1CCCC1	nt	2	nt	nt	-5	17*	30*	20*
CCOc1ccc(OCc2ccc(C(=O)Nc3ccc(Cl)cn3)o2)cc1	4	0	22	13	0	10*	4	3
C[C@@H]1COc2cc(N3CCOCC3)ccc2S(=O)(=O)N1	nt	2	nt	nt	nt	-5	nt	nt
C[C@@H]1C=CCCO[C@]12C(=O)N(CC1CC1)c1ccccc12	nt	-1	nt	nt	nt	-1	nt	nt
CCc1nc2ccccc2nc1N1CCN(S(=O)(=O)c2ccc(Cl)cc2)CC1	12	-4	28	1	1	9.4*	-3	0
O=C(NCc1ccccn1)C(=O)Nc1ccccc1	7	0	14	1	3	5	nt	nt
O=C(c1cc(COc2c(F)cccc2F)on1)N1C[C@H]2CC[C@H]1C2	29	-1	-45	-1	3	10.0*	11*	11*
CCC(c1nc2ccccc2[nH]1)n1c(C)nc2ccccc21 (configuration not stated)	nt	0	nt	nt	nt	2	nt	nt
O=c1c(Cl)cc(Cl)nn1-c1ccccc1	25	-2	22	-3	-3	1	nt	nt
C#CCn1c2ccccc2c2nc3ccccc3nc21	6	-1	-1	-1	6	9.3*	5	3
COc1ccc(C2C(C(=O)N3CCN(c4ccccn4)CC3)CCC(=O)N2c2cc(OC)c(OC)c(OC)c2)cc1 (configuration not stated)	-5	0	22	3	1	8.0*	0	2
O=C(Nc1ccc(O)c2c(=O)cc(-c3ccccc3Cl)oc12)c1ccc(F)cc1	-2	-1	9	nt	-1	2	nt	nt
